According to PubChem BioAssay (NCATS):

Test: High-throughput drug toxicity screening in the BPDCN cell line Gen2.2 (AID 1224824);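 note: cells exposed to compounds for 48 h before reading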
Settings: Gen2.2 BPDCN cells; at 45.8 µM (top of the series)
Procedure, shortened: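 CellTiter-Glo luminescence after 48 h compound exposure of Gen2.2 cells; percent activity set with DMSO as 100% and bortezomib (9.2 uM final) as 0%. Cells seeded at 500 per well, RPMI + 10% FBS, 37 °C.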

Row | SMILES | cell viability, % of control (lower = more cytotoxic)
1 | CCOC(=O)Nc1ccc(NCc2ccc(F)cc2)cc1N | 120%
2 | CC(C)N[C@@H]1CCn2c(=O)[nH]c3cccc(c32)[C@@H]1O | 22.6%
3 | CC(=O)O[C@@]12CO[C@H]1C[C@H](O)[C@@]1(C)C(=O)[C@H](O)C3=C(C)[C@@H](O)C[C@@](O)([C@@H](OC(=O)c4ccccc4)[C@@H]21)C3(C)C | 42%
4 | c1cc2c(cc1[C@H]1OC[C@H]3[C@H]1CO[C@H]3c1ccc3c(c1)OCO3)OCO2 | 197%
5 | O=C1CCC[C@@H]2[C@H]3CCCN4CCC[C@@H](CN12)[C@@H]34 | 219%
6 | COCC1(CO)C(=O)C2CCN1CC2 (centres undefined) | 4.6%
7 | CCOC(=O)c1c(C(C#N)=CN)c2ccc(Cl)c(Cl)c2n1C | 130%
8 | N=c1c2c(-c3ccccc3)c(-c3ccccc3)n(Cc3ccccc3)c2ncn1C1CCC(O)CC1 (centres undefined) | 130%
9 | C[C@@H]1CC[C@@]2(OC1)O[C@H]1C[C@H]3[C@@H]4CC=C5C[C@@H](O[C@@H]6O[C@H](CO)[C@@H](O[C@@H]7O[C@@H](C)[C@H](O)[C@@H](O)[C@@H]7O)[C@H](O)[C@@H]6O[C@@H]6O[C@@H](C)[C@H](O)[C@@H](O)[C@@H]6O)CC[C@]5(C)[C@@H]4CC[C@]3(C)[C@@H]1[C@H]2C | 10.6%
10 | CC1=C(O)C(=O)C=C2C1=CC=C1[C@@]2(C)CC[C@@]2(C)[C@@H]3C[C@](C)(C(=O)O)CC[C@]3(C)CC[C@]12C | 12.3%
11 | O=S(=O)(CC1CS1)c1ccc(Oc2ccccc2)cc1 (centres undefined) | 3.87%
12 | CC[C@H]1C=CC=CC[C@@H](C)[C@H](O)[C@@](C)(O)C(=O)[C@@H](C)[C@H](O)[C@@H](C)C(=O)[C@@H](C)[C@H](O)[C@@H](C)C=CC(=O)O[C@@H]2[C@@H](C)[C@H](CC1)O[C@]1(CC[C@H](C)[C@H](C[C@@H](C)O)O1)[C@H]2C | 8.73%
13 | Oc1ccc2c3c1O[C@H]1c4[nH]c5c(c4C[C@@]4(O)[C@@H](C2)N(CC2CC2)CC[C@]314)C[C@@]1(O)[C@H]2Cc3ccc(O)c4c3[C@@]1(CCN2CC1CC1)[C@H]5O4 | 143%
14 | O=C(Nc1ccncc1)C(=O)c1cn(Cc2ccc(Cl)cc2)c2ccccc12 | 73.9%
15 | O=C1C=CC[C@@H]2[C@H]3CCCN4CCC[C@@H](CN12)[C@@H]34 | 126%
16 | O=c1cccc2n1CC1CNC[C@H]2C1 | 51.5%
17 | O=C(O)CNC(=O)c1c(O)c2ccccc2n(Cc2ccccc2)c1=O | 256%
18 | C[C@](O)(COc1ccc(C#N)cc1)C(=O)Nc1ccc(C#N)c(C(F)(F)F)c1 | 54.6%
19 | Cc1c(C(=O)Nc2cccc(C(F)(F)F)c2)cc(-c2ccccc2)n1CCCN1CCOCC1 | 52.7%

Row | SMILES | cell viability, % of control (lower = more cytotoxic)
20 | CC(=Cc1csc(C)n1)[C@@H]1C[C@H]2O[C@]2(C)CCC[C@H](C)[C@@H](O)[C@@H](C)C(=O)C(C)(C)[C@@H](O)CC(=O)O1 | 50.2%
21 | CCCCCC[C@H]1C(=O)O[C@H](C)[C@H](NC(=O)c2cccc(NC=O)c2O)C(=O)O[C@@H](C)[C@@H]1OC(=O)CC(C)C | 177%
22 | Cc1c(C(=O)c2cccc3ccccc23)c2cccc3c2n1[C@H](CN1CCOCC1)CO3 | 17.7%
23 | CC(O)=C(C#N)C(=O)Nc1cc(Br)ccc1Br | 79.3%
24 | C1=C2CCCN[C@H]2[C@@H]2C[C@H]1[C@@H]1CCCCN1C2 | 131%
25 | CCC(=O)OC1CCC2C3CCC4=CC(=O)CC[C@@]4(C)C3CC[C@]12C (some centres undefined) | 223%
26 | NC1CC1c1ccccc1 (centres undefined) | 70.9%
27 | C[C@@H]1O[C@@H](O[C@@H]2C=C3CC[C@@H]4[C@@H](CC[C@]5(C)[C@H](c6ccc(=O)oc6)CC[C@@]45O)[C@@]3(C)CC2)[C@H](O)[C@H](O)[C@H]1O | 16.6%
28 | O=c1[nH]c2ccc(Cl)cc2c(N[C@@H]2CN3CCC2CC3)c1-c1nc2ccccc2[nH]1 | 2.72%
29 | c1ccc(CCCN2CCN(CCOC(c3ccccc3)c3ccccc3)CC2)cc1 | 8.38%
30 | CN1CCN(c2ccc([N+](=O)[O-])c3no[n+]([O-])c23)CC1 | 4.61%
31 | C#CC1(O)CCC2C3CCC4=CC(=O)CCC4(C)C3CCC21C (centres undefined) | 168%
32 | C[C@]12COC(=O)C[C@@H]1CC[C@@H]1[C@H]2CC[C@@]2(C)[C@H]1CC[C@]2(C)O | 122%
33 | CC(C)[C@H]1C(=O)N[C@H](CO)Cc2c[nH]c3cccc(c23)N1C | 391%
34 | C[C@@]12OC(=O)[C@]1([C@@H](O)[C@@H]1C=CCCC1)NC(=O)[C@H]2CCCl | 5.68%
35 | CCNC(=O)C[C@@H]1N=C(c2ccc(Cl)cc2)c2cc(OC)ccc2-n2c(C)nnc21 | 12.3%
36 | CC(=Cc1csc(C)n1)[C@@H]1C[C@H]2O[C@@H]2CCC[C@H](C)[C@@H](O)[C@@H](C)C(=O)C(C)(C)[C@@H](O)CC(=O)O1 | 50.1%
37 | C[C@]12CCC(=O)C(O)=C1CC[C@@H]1[C@H]3CCC(=O)[C@@]3(C)CC[C@@H]12 | 78%

Test: High-throughput drug toxicity screening in the BPDCN cell line Cal-1 (AID 1224825)
Settings: Cal-1 BPDCN cell viability, qHTS; at 45.8 µM (top of the series)
Procedure, shortened: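 Exponentially growing Cal-1 cells, 500 per well in phenol red-free RPMI with 10% FBS, were exposed to compounds for 48 h at 37 °C, 5% CO2. Viability was read by CellTiter-Glo luminescence and normalised to DMSO (100%) and 9.2 uM bortezomib (0%).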

Row | SMILES | viability (% of control)
38 | CCOC(=O)Nc1ccc(NCc2ccc(F)cc2)cc1N | 105%
39 | CC(C)N[C@@H]1CCn2c(=O)[nH]c3cccc(c32)[C@@H]1O | 7.1%
40 | CC(=O)O[C@@]12CO[C@H]1C[C@H](O)[C@@]1(C)C(=O)[C@H](O)C3=C(C)[C@@H](O)C[C@@](O)([C@@H](OC(=O)c4ccccc4)[C@@H]21)C3(C)C | 20.6%
41 | c1cc2c(cc1[C@H]1OC[C@H]3[C@H]1CO[C@H]3c1ccc3c(c1)OCO3)OCO2 | 91%
42 | O=C1CCC[C@@H]2[C@H]3CCCN4CCC[C@@H](CN12)[C@@H]34 | 120%
43 | COCC1(CO)C(=O)C2CCN1CC2 (centres undefined) | 2.52%
44 | CCOC(=O)c1c(C(C#N)=CN)c2ccc(Cl)c(Cl)c2n1C | 94.3%
45 | N=c1c2c(-c3ccccc3)c(-c3ccccc3)n(Cc3ccccc3)c2ncn1C1CCC(O)CC1 (centres undefined) | 11.7%
46 | C[C@@H]1CC[C@@]2(OC1)O[C@H]1C[C@H]3[C@@H]4CC=C5C[C@@H](O[C@@H]6O[C@H](CO)[C@@H](O[C@@H]7O[C@@H](C)[C@H](O)[C@@H](O)[C@@H]7O)[C@H](O)[C@@H]6O[C@@H]6O[C@@H](C)[C@H](O)[C@@H](O)[C@@H]6O)CC[C@]5(C)[C@@H]4CC[C@]3(C)[C@@H]1[C@H]2C | 12.9%
47 | CC1=C(O)C(=O)C=C2C1=CC=C1[C@@]2(C)CC[C@@]2(C)[C@@H]3C[C@](C)(C(=O)O)CC[C@]3(C)CC[C@]12C | 7.21%
48 | O=S(=O)(CC1CS1)c1ccc(Oc2ccccc2)cc1 (centres undefined) | 3.02%
49 | CC[C@H]1C=CC=CC[C@@H](C)[C@H](O)[C@@](C)(O)C(=O)[C@@H](C)[C@H](O)[C@@H](C)C(=O)[C@@H](C)[C@H](O)[C@@H](C)C=CC(=O)O[C@@H]2[C@@H](C)[C@H](CC1)O[C@]1(CC[C@H](C)[C@H](C[C@@H](C)O)O1)[C@H]2C | 6.39%
50 | Oc1ccc2c3c1O[C@H]1c4[nH]c5c(c4C[C@@]4(O)[C@@H](C2)N(CC2CC2)CC[C@]314)C[C@@]1(O)[C@H]2Cc3ccc(O)c4c3[C@@]1(CCN2CC1CC1)[C@H]5O4 | 119%
51 | O=C(Nc1ccncc1)C(=O)c1cn(Cc2ccc(Cl)cc2)c2ccccc12 | 16.2%
52 | O=C1C=CC[C@@H]2[C@H]3CCCN4CCC[C@@H](CN12)[C@@H]34 | 120%
53 | O=c1cccc2n1CC1CNC[C@H]2C1 | 13.3%
54 | O=C(O)CNC(=O)c1c(O)c2ccccc2n(Cc2ccccc2)c1=O | 132%
55 | C[C@](O)(COc1ccc(C#N)cc1)C(=O)Nc1ccc(C#N)c(C(F)(F)F)c1 | 99.4%
56 | Cc1c(C(=O)Nc2cccc(C(F)(F)F)c2)cc(-c2ccccc2)n1CCCN1CCOCC1 | 37.9%

Row | SMILES | viability (% of control)
57 | CC(=Cc1csc(C)n1)[C@@H]1C[C@H]2O[C@]2(C)CCC[C@H](C)[C@@H](O)[C@@H](C)C(=O)C(C)(C)[C@@H](O)CC(=O)O1 | 17%
58 | CCCCCC[C@H]1C(=O)O[C@H](C)[C@H](NC(=O)c2cccc(NC=O)c2O)C(=O)O[C@@H](C)[C@@H]1OC(=O)CC(C)C | 85.6%
59 | Cc1c(C(=O)c2cccc3ccccc23)c2cccc3c2n1[C@H](CN1CCOCC1)CO3 | 40%
60 | CC(O)=C(C#N)C(=O)Nc1cc(Br)ccc1Br | 103%
61 | C1=C2CCCN[C@H]2[C@@H]2C[C@H]1[C@@H]1CCCCN1C2 | 105%
62 | CCC(=O)OC1CCC2C3CCC4=CC(=O)CC[C@@]4(C)C3CC[C@]12C (some centres undefined) | 105%
63 | NC1CC1c1ccccc1 (centres undefined) | 95.2%
64 | C[C@@H]1O[C@@H](O[C@@H]2C=C3CC[C@@H]4[C@@H](CC[C@]5(C)[C@H](c6ccc(=O)oc6)CC[C@@]45O)[C@@]3(C)CC2)[C@H](O)[C@H](O)[C@H]1O | 3.76%
65 | O=c1[nH]c2ccc(Cl)cc2c(N[C@@H]2CN3CCC2CC3)c1-c1nc2ccccc2[nH]1 | 2.3%
66 | c1ccc(CCCN2CCN(CCOC(c3ccccc3)c3ccccc3)CC2)cc1 | 5.14%
67 | CN1CCN(c2ccc([N+](=O)[O-])c3no[n+]([O-])c23)CC1 | 4.53%
68 | C#CC1(O)CCC2C3CCC4=CC(=O)CCC4(C)C3CCC21C (centres undefined) | 100%
69 | C[C@]12COC(=O)C[C@@H]1CC[C@@H]1[C@H]2CC[C@@]2(C)[C@H]1CC[C@]2(C)O | 111%
70 | CC(C)[C@H]1C(=O)N[C@H](CO)Cc2c[nH]c3cccc(c23)N1C | 82.8%
71 | C[C@@]12OC(=O)[C@]1([C@@H](O)[C@@H]1C=CCCC1)NC(=O)[C@H]2CCCl | 3.86%
72 | CCNC(=O)C[C@@H]1N=C(c2ccc(Cl)cc2)c2cc(OC)ccc2-n2c(C)nnc21 | 7.23%
73 | CC(=Cc1csc(C)n1)[C@@H]1C[C@H]2O[C@@H]2CCC[C@H](C)[C@@H](O)[C@@H](C)C(=O)C(C)(C)[C@@H](O)CC(=O)O1 | 26.8%
74 | C[C@]12CCC(=O)C(O)=C1CC[C@@H]1[C@H]3CCC(=O)[C@@]3(C)CC[C@@H]12 | 116%
